In ChEMBL document CHEMBL1157539, “Thousands of chemical starting points for antimalarial lead identification” (Nature, 2010):

Legend:
Assay type in all cases: functional
Plasmodium falciparum [1] = assay: GSK_TCMDC: Inhibition of Plasmodium falciparum 3D7 in whole red blood cells, using parasite LDH activity as an index of growth. Test compounds present at 2uM
Plasmodium falciparum [2] = assay: GSK_TCMDC: Inhibition of Plasmodium falciparum Dd2 in whole red blood cells, using parasite LDH activity as an index of growth. Test compounds present at 2uM
HepG2 = assay: GSK_TCMDC: Percent inhibition of human HepG2 cell line. Test compounds present at 10uM.

Row | SMILES | Inhibition (Plasmodium falciparum [1]) | Inhibition (Plasmodium falciparum [2]) | Inhibition (HepG2)
1 | O=C(/C=C/c1ccc(Cl)c(Cl)c1)NCCCCCN1CCCN(C(=O)Nc2ccc(OC(F)F)cc2)CC1 | 99% | 0% | 39%
2 | O=C(NCCCCN1CCC(C(c2ccccc2)c2ccccc2)CC1)c1ccc(NC(=O)c2ccc(Cl)cc2)cc1 | 100% | 47% | 12%
3 | COc1c(Br)cc(Br)cc1-c1ccc(CN2CC3CCC2CC3)[nH]1.Cl | 98% | 100% | 91%
4 | O=C(/C=C/c1ccc(Cl)c(Cl)c1)NCCCCCN1CCC(NC(=O)c2ccc(F)c(F)c2)CC1 | 99% | 20% | 36%
5 | Cc1cc(C2CCN(CCCCNC(=O)c3ccc(NC(=O)c4ccc(Cl)cc4)cc3)CC2)c(C)cc1OCc1cccnc1 | 100% | 90% | 39%
6 | Cc1ccc(CN2CCCN(Cc3cccc(NC(=O)c4ccc(Cl)c(Cl)c4)c3)CC2)cc1.O=C(O)C(F)(F)F | 96% | 18% | 32%
7 | Br.N=C(N)Nc1nc(-c2cc(NC(=O)C(F)(F)F)cc([N+](=O)[O-])c2)cs1 | 98% | 51% | 7%
8 | O=C(/C=C/c1ccc(Cl)c(Cl)c1)NCCCCCCN1CCCN(C(=O)Nc2cc(F)cc(F)c2)CC1 | 99% | 0% | 25%
9 | COc1ccc2nccc([C@@H](O)CN3CCC(NCCOc4ccc(F)cc4F)CC3)c2c1.O=C(O)C(=O)O | 100% | 68% | 13%
10 | COc1cccc(COCC(O)CN(CCc2ccccn2)C(=O)c2ccccc2F)c1 (stereo not given) | 97% | 30% | 61%
